Results as given in PubChem BioAssay AID1020 (Sanford-Burnham Center for Chemical Genomics, 2008).
Out of some 200,000 compounds screened, about 240 (0.12%) were called active. Rule as the data show it: active = inhibition above about 50%; inactive = the rest. The list comes from a sample in which actives are over-represented; it also holds similar structures and randomly drawn compounds.

These compounds were tested on glucose-6-phosphate dehydrogenase [Leuconostoc mesenteroides] (assay: L. mesenteroides G6PDH inhibitors, counter-screen for G6PDH-coupled screening assays, biochemical, Leuconostoc mesenteroides enzyme (AID 1020)). Details: Purified L. mesenteroides G6PDH, diaphorase/resazurin coupled fluorescence, 45 min; at 5 µM; active compounds read high.

| SMILES | inhibition |
| --- | --- |
| Cc1nnnn1/C(=C\c1ccccc1)C(=O)OCC(=O)N1CC2(C)CC1CC(C)(C)C2 (configuration not stated) | -6.6% (inactive) |
| OCCNCCOc1ccc(Cl)c(Cl)c1 | 3.7% (inactive) |
| Cc1csc(Nc2ccc(Cl)cc2)[n+]1-c1ccc(Cl)cc1 | -4% (inactive) |
| COCCCNC(=O)Cn1c(=O)n(Cc2ccccc2Cl)c(=O)c2cc(OC)c(OC)cc21 | 4.4% (inactive) |
| COc1ccc([C@H]2[C@H](C(C)=O)N3N=Cc4ccccc4C3C23C(=O)OC(C)(C)OC3=O)cc1 (some centres not stated) | 4% (inactive) |
| O=C(NCc1ccccc1Cl)C1CCN(S(=O)(=O)N2CCOCC2)CC1 | 4.2% (inactive) |
| Cc1nc2ccc(NC(=S)N3CCC(C)CC3)cc2nc1C | 29.3% (inactive) |
| CCOC(=O)c1oc2c(CN3CCN(C)CC3)c(O)ccc2c(=O)c1-c1ccc(Br)cc1 | -12.6% (inactive) |
| CS(=O)(=O)c1ccc2nc(NC(=O)c3ccc(Cl)nc3)sc2c1 | -4.6% (inactive) |
| CCOC(=O)c1ccc[n+](CC(=O)Nc2ccccc2OC(F)F)c1 | 6.3% (inactive) |
| O=C(Nc1ccc(N2CCN(C(=O)c3cccs3)CC2)cc1)c1cccnc1Cl | 5.3% (inactive) |
| Cc1ccc(COc2ccc(C(=O)NN)cc2)cc1 | 10.9% (inactive) |
| Cn1c(N)c(C(=O)COC(=O)c2ccccc2NCc2ccco2)c(=O)n(C)c1=O | 0.8% (inactive) |
| CCN(CCCNC(=O)CSc1cc(=O)n(C)c2cc(Cl)ccc12)Cc1ccccc1 | -6.2% (inactive) |
| COc1ccc(CC2(CO)CCN(Cc3cnn(C)c3)CC2)cc1 | 0.2% (inactive) |
| COc1ccccc1CNC(=O)C1Cc2ccccc2C(=O)O1 (configuration not stated) | 14.2% (inactive) |
| S=c1[nH]nc(-c2ccco2)n1/N=C/c1ccc(Br)s1 | 8.8% (inactive) |
| O=C(COc1ccc(S(=O)(=O)NCc2ccccc2)cc1)N1CCOCC1 | 4.2% (inactive) |
| Cc1cc(C)cc(C(=O)N2CCN=C2SCc2ccc([N+](=O)[O-])cc2)c1 | -0.2% (inactive) |
| ClC1(Cl)CC1CSc1ncn[nH]1 (configuration not stated) | 10.4% (inactive) |
| CC(O)c1cccc(NC(=O)Cc2cccc3ccccc23)c1 (configuration not stated) | 0.6% (inactive) |

| SMILES | inhibition |
| --- | --- |
| Cc1nc2ccccc2nc(C)c1=NOCc1ccc(Cl)cc1Cl | -13.7% (inactive) |
| COc1cccc(CC(=O)N2CCCC(CCC(=O)N3CCN(c4ccccn4)CC3)C2)c1 (configuration not stated) | 2.5% (inactive) |
| Cn1c(=O)c2c(ncn2CC(=O)N/N=C/c2cn[nH]c2-c2ccc(F)cc2)n(C)c1=O | -4.7% (inactive) |
| CCOC(=O)c1c(C)[nH]c2c1-c1ccccc1C(=O)C2=O | 55.3% (active) |
| NC1=NN(c2cccc(C(=O)O)c2)C(=O)C1 | 19.2% (inactive) |
| Cc1nc2sc(C(c3ccco3)N3CCOCC3)c(O)n2n1 (configuration not stated) | -0.1% (inactive) |
| COc1cc(NC(=O)c2cccnc2SC)cc(OC)c1 | 5.3% (inactive) |
| C=CCn1c(CCNC(=O)c2ccccc2F)nnc1SCC(=O)Nc1ccc(OC)cc1 | 0.9% (inactive) |
| C/C(=N\OC(=O)c1ccccc1)c1c(C)nc2cc(C)ccn12 | 1.1% (inactive) |
| NS(=O)(=O)c1ccc(NC(=O)COC(=O)C2(c3ccc(F)cc3)CCCC2)cc1 | 16.5% (inactive) |
| COC(=O)Cc1ccc(NC(=S)NCc2ccccc2)cc1 | 12.1% (inactive) |
| O=[N+]([O-])c1cccc(-c2nnc3c4ccccc4c4ccccc4n23)c1 | 9.1% (inactive) |
| O=C(COc1ccc(NC(=O)c2ccccc2[N+](=O)[O-])cc1)c1ccc(F)cc1 | 8.6% (inactive) |
| Cc1ccc(-c2cc(N)on2)cc1 | 4.2% (inactive) |
| CCOC(=O)c1c(NC(=O)CNC2CCCc3ccccc32)sc(C(N)=O)c1C (configuration not stated) | 2.5% (inactive) |
| CSc1ncccc1C(=O)N1CCCC(CCC(=O)NCc2ccccc2F)C1 (configuration not stated) | 8.1% (inactive) |
| Cc1ccc(C(=O)NC(=S)NCc2cccnc2)cc1 | -1.6% (inactive) |
| CCOC(=O)/C=C/C(=O)OCC(=O)NC(c1ccccc1)c1ccccc1 | 9.9% (inactive) |
| COC(=O)c1ccc(NC(=O)c2cc(Cl)ccc2OC)cc1 | 0.4% (inactive) |
| O=C(CN1C(=O)c2cccc3cccc(c23)C1=O)N1CCCCC1 | -0.3% (inactive) |
| Cc1ccc(C(=O)N2CC(=O)Nc3ccccc32)o1 | 2.3% (inactive) |

| SMILES | inhibition |
| --- | --- |
| COc1ccc(-n2cc(CN(C)Cc3n[nH]c(=O)[nH]3)c(-c3cccc(F)c3)n2)cc1 | 19.5% (inactive) |
| CC(C)N1C(=O)N(c2ccccc2)C(C)(O)CC1(C)C (configuration not stated) | 5.1% (inactive) |
| Cc1cc(NS(=O)(=O)c2ccc(NC(=S)NC(=O)c3ccc(F)cc3Cl)cc2)no1 | 7.4% (inactive) |
| Cc1cccc(-c2nc3ccccc3c(=O)n2NC(=O)Cc2ccc(Cl)cc2)c1 | 12.9% (inactive) |
| Cc1[nH]c2ccccc2c1-c1ccc(Cl)nn1 | 6.2% (inactive) |
| Cc1ccc(N2C(=O)SC(N(CC(=O)O)c3ccc(C)cc3)C2=O)cc1 (configuration not stated) | 21.1% (inactive) |
| CCOC(=O)C(C)Oc1cccc2c(=O)n(CC(=O)NCCc3ccc(OC)c(OC)c3)ccc12 (configuration not stated) | 12.1% (inactive) |
| CCNC(=S)N(CCc1c(C)[nH]c2ccc(C)cc12)Cc1ccco1 | 13.2% (inactive) |
| O=C(NC1CCCC1)C(NS(=O)(=O)c1ccc(Br)s1)c1ccccc1 (configuration not stated) | 15.8% (inactive) |
| CCNC(=O)c1ccc(OCC(=O)Nc2ccc(F)cc2)c(OC)c1 | 0% (inactive) |
| COc1ccc(C)cc1NC(=O)C(OC(=O)c1cccc(S(=O)(=O)N(C)c2ccccc2)c1)c1ccccc1 (configuration not stated) | 0.4% (inactive) |
| COc1ccc(Cl)cc1NC(=O)CNc1ccccc1F | -1.9% (inactive) |
| Cc1c(Br)c([N+](=O)[O-])nn1CC(=O)Nc1sc2c(c1C(=O)OC(C)C)CCC(C)C2 (configuration not stated) | -7.9% (inactive) |
| CC1=C/C(=N\S(=O)(=O)c2ccccc2)C(C(C)C)=CC1=O | 1.5% (inactive) |
| CCn1c(=S)[nH]c2sc3c(c2c1=O)CCCCC3 | -4.4% (inactive) |
| CC1(C)CC(=O)C2=C(C1)Nc1cc(C(=O)c3ccccc3)ccc1NC2c1ccccn1 (configuration not stated) | 8.9% (inactive) |
| O=C(N/N=C/c1sc(N2CCCCC2)nc1-c1cccs1)c1cccnc1 | 0.4% (inactive) |
| Clc1ccc2nc(CSc3ccccc3)cn2c1 | 5% (inactive) |
| O=C(c1snnc1-c1ccccc1)N1CCOCC1 | -2.4% (inactive) |
| O=C(/C=C/c1ccccc1[N+](=O)[O-])OC1CCCCC1=O (configuration not stated) | 3% (inactive) |
